The record followed here is PubChem BioAssay.

The structures appear in SMILES notation. A number with no mark means an inactive call. For part of these data: Potency and affinity values are given separately. Calls of active or inactive are those of the source. Unless noted, no rule for the calls is given here.

Experiment [1] in a line: antimalarial activity against Dd2 strain (AID 2302;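 active = growth inhibition above 50% at the single 2 µM test dose, taken to imply half-maximal potency below 2 µM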;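 also: 0% = DMSO untreated growth and 100% = chloroquine plus artemisinin killed control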). Particulars: P. falciparum Dd2 in RBCs, LDH growth readout, 72 h; at 2 µM; hits give high values.
Experiment [2] can be described thus: HepG2 cytotoxicity, primary screen, cytotoxicity control for P. falciparum antimalarial project, cell-based, ATP luminescence (AID 2303;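 active = inhibition above 50%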;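 also: 0% = DMSO wells and 100% = digitonin-killed cells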). The conditions noted are these: HepG2 viability, 24-48 h, at 10 µM, hits give high values.
Experiment [3] has as its target L-lactate dehydrogenase (Plasmodium falciparum (isolate CDC / Honduras)) (UniProt Q27743). The experiment in a line: PfLDH activity inhibition – cell lysate, 3D7 strain, counter-screen for P. falciparum growth inhibition project (AID 2304).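 Also: 0% = vehicle and 100% = reference inhibitor.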 Particulars: P. falciparum 3D7 crude extract, LDH APAD/NBT absorbance; at 2 µM; hits give high values.
Experiment [4] can be described thus: inhibition of 3D7 malaria parasite growth – strain 3D7 (AID 2306).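 Also: 0% = DMSO wells and 100% = chloroquine plus artemisinin control wells.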 The conditions noted are these: P. falciparum 3D7 erythrocytic growth, LDH absorbance, 72 h; at 2 µM; hits give high values.
Experiment [5] deals with Calcium-dependent protein kinase 1 (Plasmodium falciparum (isolate 3D7)) (UniProt P62344). The experiment in a line: PfCDPK1 kinase inhibitors, biochemical, TCAMS library (AID 1159585; cut-off not given, nearly all actives have IC50 up to about 0.98 µM;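 also: inhibitors leave more ATP so luminescence rises with inhibition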). Particulars: recombinant PfCDPK1, Kinase-Glo ATP depletion luminescence.
Experiment [6] deals with Plasmodium falciparum protein kinase 6 (PK6, PF3D7_1337100) (UniProt Q8IDW1). Kind of experiment: PfPK6 kinase inhibitors, biochemical, TCAMS library (AID 1159586). Particulars: recombinant PfPK6, Kinase-Glo ATP depletion luminescence.
Experiment [7] addresses Protein kinase 7 (PK7), Plasmodium falciparum 3D7 (PF3D7_0213400) (UniProt Q7YTF7). Kind of experiment: inhibition of Plasmodium PK7 catalytic activity – biochemical, TCAMS antimalarial set, Kinase-Glo luminescence (AID 1159587). Particulars: recombinant PfPK7, Kinase-Glo ATP depletion luminescence.
Experiment [8] addresses Calcium-dependent protein kinase 4 (Plasmodium falciparum (isolate 3D7)) (UniProt Q8IBS5). Kind of experiment: PfCDPK4 kinase inhibitors, biochemical, TCAMS library (AID 1159588; cut-off not given, nearly all actives have IC50 up to about 0.91 µM). Particulars: recombinant PfCDPK4, Kinase-Glo ATP depletion luminescence.

Protein kinase 7 (PK7), Plasmodium falciparum 3D7 (PF3D7_0213400), sequence (Q7YTF7 1-343): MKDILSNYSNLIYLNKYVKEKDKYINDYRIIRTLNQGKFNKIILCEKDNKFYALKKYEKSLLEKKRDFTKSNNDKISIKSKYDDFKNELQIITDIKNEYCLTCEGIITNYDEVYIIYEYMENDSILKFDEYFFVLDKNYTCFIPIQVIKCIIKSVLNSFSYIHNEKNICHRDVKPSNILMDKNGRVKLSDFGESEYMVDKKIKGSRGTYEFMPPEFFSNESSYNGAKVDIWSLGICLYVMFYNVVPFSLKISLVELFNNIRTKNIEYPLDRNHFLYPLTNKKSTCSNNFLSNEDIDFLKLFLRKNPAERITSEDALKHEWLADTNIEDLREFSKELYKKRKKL
Plasmodium falciparum protein kinase 6 (PK6, PF3D7_1337100), sequence (Q8IDW1 1-305): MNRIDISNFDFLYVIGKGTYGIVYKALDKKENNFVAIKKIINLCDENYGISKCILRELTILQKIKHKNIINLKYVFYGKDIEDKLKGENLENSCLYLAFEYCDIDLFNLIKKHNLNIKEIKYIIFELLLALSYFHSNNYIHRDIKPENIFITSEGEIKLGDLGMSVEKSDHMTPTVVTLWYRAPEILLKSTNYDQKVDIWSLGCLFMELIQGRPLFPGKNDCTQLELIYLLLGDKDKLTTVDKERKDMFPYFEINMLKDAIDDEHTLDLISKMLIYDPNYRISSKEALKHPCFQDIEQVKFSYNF
L-lactate dehydrogenase (Plasmodium falciparum (isolate CDC / Honduras)), sequence (Q27743 whole entry, looked up): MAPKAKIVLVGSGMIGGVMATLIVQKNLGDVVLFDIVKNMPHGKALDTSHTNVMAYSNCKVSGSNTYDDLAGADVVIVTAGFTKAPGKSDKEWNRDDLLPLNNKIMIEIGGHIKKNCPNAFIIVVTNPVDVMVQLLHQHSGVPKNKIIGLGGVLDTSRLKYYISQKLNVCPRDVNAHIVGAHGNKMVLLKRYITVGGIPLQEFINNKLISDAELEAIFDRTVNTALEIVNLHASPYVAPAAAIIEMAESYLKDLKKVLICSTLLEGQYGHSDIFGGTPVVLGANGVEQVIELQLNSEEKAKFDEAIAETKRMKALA
Calcium-dependent protein kinase 1 (Plasmodium falciparum (isolate 3D7)), sequence (P62344 whole entry, looked up): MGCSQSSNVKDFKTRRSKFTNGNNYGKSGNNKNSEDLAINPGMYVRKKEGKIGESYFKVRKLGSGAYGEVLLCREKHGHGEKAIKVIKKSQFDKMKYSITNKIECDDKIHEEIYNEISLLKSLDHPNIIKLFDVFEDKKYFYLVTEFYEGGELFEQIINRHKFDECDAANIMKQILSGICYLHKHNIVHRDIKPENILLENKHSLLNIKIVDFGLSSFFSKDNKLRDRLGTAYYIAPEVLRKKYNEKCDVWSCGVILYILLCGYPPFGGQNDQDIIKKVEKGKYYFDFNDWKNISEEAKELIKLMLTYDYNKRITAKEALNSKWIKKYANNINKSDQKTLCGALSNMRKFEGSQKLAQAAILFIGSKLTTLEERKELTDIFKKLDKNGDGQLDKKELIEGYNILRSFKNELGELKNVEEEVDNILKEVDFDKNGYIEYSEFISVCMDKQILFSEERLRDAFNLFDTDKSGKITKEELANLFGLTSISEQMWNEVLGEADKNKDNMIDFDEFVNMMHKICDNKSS
Calcium-dependent protein kinase 4 (Plasmodium falciparum (isolate 3D7)), sequence (Q8IBS5 whole entry, looked up): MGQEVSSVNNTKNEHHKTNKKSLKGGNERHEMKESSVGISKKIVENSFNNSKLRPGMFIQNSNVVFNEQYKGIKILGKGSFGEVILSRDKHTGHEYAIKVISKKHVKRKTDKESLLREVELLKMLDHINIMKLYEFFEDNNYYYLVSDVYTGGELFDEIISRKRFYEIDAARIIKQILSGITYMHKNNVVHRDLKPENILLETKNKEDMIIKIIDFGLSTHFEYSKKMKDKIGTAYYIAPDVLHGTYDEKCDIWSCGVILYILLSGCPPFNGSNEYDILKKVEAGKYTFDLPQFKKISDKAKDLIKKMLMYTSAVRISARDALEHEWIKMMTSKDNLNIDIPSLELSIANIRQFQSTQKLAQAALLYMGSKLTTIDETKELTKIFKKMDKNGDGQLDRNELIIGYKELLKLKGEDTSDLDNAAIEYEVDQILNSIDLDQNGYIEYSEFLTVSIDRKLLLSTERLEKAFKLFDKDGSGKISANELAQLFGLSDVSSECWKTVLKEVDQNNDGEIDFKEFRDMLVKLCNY

Consider `CN1CCCN(Cc2ccc(-c3cccc(NC(=O)c4cccc(Cl)c4)c3)cc2)CC1`, for which the growth inhibition was 32% in experiment [1] and 100% (active) in experiment [4]. The results for the inhibition in experiment [2] and in experiment [3] were 33% and -3%, respectively. For the same molecule, the outcome in experiment [5], in experiment [6], in experiment [7] and in experiment [8] was inactive.

Consider `C=CCOC(=O)N1CCC(CNCc2ccc(-c3cccc(-c4nc5ccccc5[nH]4)c3)cc2)C1` (centres undefined), for which the growth inhibition in experiment [1] was 50% (active); in experiment [4], 100% (active). Further, the inhibition was 39% in experiment [2] and 2% in experiment [3]. Besides, the outcome in experiment [5], in experiment [6], in experiment [7] and in experiment [8] was inactive.

With `CC[C@]1(C)C[C@@H](NC(=O)NC(=O)c2ccc(OC)cc2)[C@]2(C)[C@H](C)CC[C@]3(CCC(=O)[C@H]32)[C@@H](C)[C@@H]1OC(=O)NC(=O)c1ccc(OC)cc1`, the values for the growth inhibition in experiment [1] and in experiment [4] were 98% (active) and 100% (active), respectively. For the same molecule, the inhibition in experiment [2] is 10%; in experiment [3] it was -5%. The result in experiment [5], in experiment [6], in experiment [7] and in experiment [8] was inactive.
